Results reported in PubChem BioAssay (NCATS).
Records with an inconclusive call do not appear. Calls of active or inactive are those of the source. The call rests on the fitted dose curve; in most records, active means well fitted curve in the direction sought with a large enough effect; inconclusive means small, poorly fitted or top-dose-only effect, or another doubt; inactive means no such curve, though single readings can be large; an effect the other way counts as inactive or inconclusive. Starred links: 1 amine or outer side, 2 acyl side, 3 side chain; linkers in the order of their positions; H or OH if unused. Positions of bridges follow the written chain, without caps; N, C: chain ends. Non-standard residues stand in square brackets, D forms with d. Residues, ends and D or L forms follow the SMILES beside them. Chains are numbered I, II in the order given. Actinocin(9to1) = Cc1c2oc3c(C)ccc(C(=O)[*:1])c3nc-2c(C(=O)[*:2])c(N)c1=O; NMeV = CN[CH](C(=O)O)C(C)C; Sar = CNCC(=O)O

System: not listed separately
Assay: qHTS of pediatric cancer cell lines to identify multiple opportunities for drug repurposing: Confirmatory screen for SK-N-SH cells (AID 1347129);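 further: cells exposed to compound for 48 h before viability read; nearly all actives have a fitted effect of over 60% in size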;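 on activity change, negative = cytotoxic: plate controls were DMSO for no effect and bortezomib control for full effect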
Settings: SK-N-SH neuroblastoma cell viability; series mostly up to 46.1 µM; activity change, negative = cytotoxic: at the top concentration
Procedure, shortened: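 Viability after 48 h compound treatment at 37C, 500-1,000 cells/well, read as ATP luminescence with CellTiter-Glo. Primary screens used 11-point (MIPE, 0.78 nM-46 µM) or 8-point (NPC, 0.59 nM-46 µM) final concentrations; follow-up screens used 11-point dilutions.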
Potency means the concentration at half of the fitted maximal effect.

Row | Structure (SMILES) | Potency | activity change, negative = cytotoxic
1 | C=CC(=O)Nc1ccc2ncnc(Nc3ccc(OCc4cccc(F)c4)c(Cl)c3)c2c1 | 16.6 µM (active) | 
2 | COc1ccc(C[C@@H](C)[C@@H](C)Cc2ccc(OC)c(OC)c2)cc1OC |  | -17.3% (inactive)
3 | CC(=O)N1CCN(c2ccc(OCc3nn(C)c(C)c3-c3cccc4c(CCCOc5cccc6ccccc56)c(C(=O)O)n(Cc5cccnc5)c34)cc2)CC1 |  | 9.7% (inactive)
4 | COc1cccc2c1C(=O)c1c(O)c3c(c(O)c1C2=O)C[C@@](O)(C(=O)CO)C[C@@H]3O[C@H]1C[C@H](N)[C@H](OC2CCCCO2)[C@H](C)O1 (some centres undefined) | 4.69 µM (active) | 
5 | O=C(Nc1cc2cc[nH]c2cn1)c1ccccc1 | 10.5 µM (active) | 
6 | CC(=O)ON=C1C(c2c(O)[nH]c3cc(Br)ccc23)=Nc2ccccc21 | 23.5 µM (active) | 
7 | NC(=O)Nc1sc(-c2ccc(F)cc2)cc1C(N)=O | 14.8 µM (active) | 
8 | Cn1cnc(=N)c2[nH]cnc21 |  | 0.399% (inactive)
9 | Cc1cnc(Nc2ccc(N3CCN(C)CC3)cc2)nc1Nc1cccc(S(=O)(=O)NC(C)(C)C)c1 | 2.35 µM (active) | 
10 | CNC(=O)c1ccc(Nc2cc(Nc3ccccc3S(=O)(=O)C(C)C)c3cc[nH]c3n2)nc1 | 5.9 µM (active) | 
11 | C=C1C(=CC=C2CCC[C@]3(C)[C@@H]([C@H](C)CCCC(C)(C)O)CC[C@@H]23)C[C@@H](O)C[C@@H]1O |  | 0.243% (inactive)
12 | CCOC(=O)C1=C(C)NC(=S)NC1c1cccc(O)c1 (centres undefined) |  | -13.2% (inactive)
13 | O=C(NCc1ccccc1)[C@H](Cc1ccccc1)NC(=O)[C@@H]1O[C@@H]1C(=O)NCCc1ccc(O)cc1 |  | -5.2% (inactive)
14 | CC(=O)SCC(Cc1ccccc1)C(=O)NCC(=O)OCc1ccccc1 (centres undefined) |  | -12.1% (inactive)
15 | CC(N[C@H]1CCCC[C@H]1NC(=O)c1ccc(Cl)cc1)c1cccc2ccccc12 (some centres undefined) | 9.35 µM (active) | 
16 | COc1ccc2c(c1OC)C(=O)OC2[C@H]1c2c(cc3c(c2OC)OCO3)CCN1C (some centres undefined) |  | -23.9% (inactive)
17 | COC(=O)C=CC(=O)OC |  | -0.214% (inactive)
18 | CC(C)NC[C@@H](C(=O)N1CCN(c2ncnc3c2[C@H](C)C[C@H]3O)CC1)c1ccc(Cl)cc1 | 16.6 µM (active) | 
19 | N#Cc1c(C2CCNCC2)cc(-c2c(O)cccc2OCC2CC2)nc1N | 23.5 µM (active) | 
20 | Cc1c2oc3c(C)ccc(C(=O)NC4C(=O)NC(C(C)C)C(=O)N5CCCC5C(=O)N(C)CC(=O)N(C)C(C(C)C)C(=O)OC4C)c3nc-2c(C(=O)NC2C(=O)NC(C(C)C)C(=O)N3CCCC3C(=O)N(C)CC(=O)N(C)C(C(C)C)C(=O)OC2C)c(N)c1=O (centres undefined) (I: TVP[Sar][NMeV] / II: TVP[Sar][NMeV]; ester I:1-I:C, II:1-II:C; linker I:N-II:N via Actinocin(9to1); configuration not given here) | 0.0187 µM (active) | 
21 | C=Cc1c(C)c2cc3nc(cc4[nH]c(cc5nc(cc1[nH]2)C(C)=C5CCC(=O)O)c(CCC(=O)OC)c4C)[C@@]1(C)C3=CC=C(C(=O)OC)[C@H]1C(=O)OC |  | -0.803% (inactive)
22 | COc1cc(C[C@@H](CO)[C@H](CO)Cc2ccc(O)c(OC)c2)ccc1O |  | 8.19% (inactive)
23 | O=C1c2c(O)cccc2[C@@H]([C@@H]2O[C@H](CO)[C@@H](O)[C@H](O)[C@H]2O)c2cc(CO)cc(O)c21 |  | -1.67% (inactive)
24 | C#CCC(Cc1cnc2nc(N)nc(N)c2n1)c1ccc(C(=O)N[C@@H](CCC(=O)O)C(=O)O)cc1 (some centres undefined) |  | -3.54% (inactive)
25 | COc1cccc2c1C(=O)c1c(O)c3c(c(O)c1C2=O)C[C@@](O)(C(=O)CO)C[C@@H]3O[C@H]1C[C@H](N)[C@@H](O)[C@H](C)O1 | 0.332 µM (active) | 
26 | COc1cc(O)c2c(c1)C1OC1C[C@H](O)[C@H](O)C(=O)C=CC[C@H](C)OC2=O (some centres undefined) | 4.69 µM (active) | 

Target: Furin (Homo sapiens) (UniProt P09958)
Assay: Furin counterscreen qHTS for Zika virus inhibitors (AID 1347149); further: nearly all actives have a fitted effect of over 70% in size;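 on activity change, negative = inhibition: purified recombinant full-length human furin enzyme at 5 nM; fluorescence gain from furin cutting a BOC-RVRR-AMC peptide substrate over 15 min; top concentration of the series differs between compounds; plate controls were no-inhibitor control for no effect and no-enzyme control for full effect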
Settings: furin enzymatic counterscreen, fluorogenic substrate; series mostly up to 57.5 µM; activity change, negative = inhibition: at the top concentration
Procedure, shortened: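 Counterscreen measures cleavage of 2 microM BOC-RVRR-AMC, below its ~15 microM Km, by 5 nM full-length human furin at pH 7.0 after a 15-min compound preincubation. Inhibition derives from the 15-min fluorescence increase at 37C.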

Furin (Homo sapiens), sequence (P09958 whole entry, looked up): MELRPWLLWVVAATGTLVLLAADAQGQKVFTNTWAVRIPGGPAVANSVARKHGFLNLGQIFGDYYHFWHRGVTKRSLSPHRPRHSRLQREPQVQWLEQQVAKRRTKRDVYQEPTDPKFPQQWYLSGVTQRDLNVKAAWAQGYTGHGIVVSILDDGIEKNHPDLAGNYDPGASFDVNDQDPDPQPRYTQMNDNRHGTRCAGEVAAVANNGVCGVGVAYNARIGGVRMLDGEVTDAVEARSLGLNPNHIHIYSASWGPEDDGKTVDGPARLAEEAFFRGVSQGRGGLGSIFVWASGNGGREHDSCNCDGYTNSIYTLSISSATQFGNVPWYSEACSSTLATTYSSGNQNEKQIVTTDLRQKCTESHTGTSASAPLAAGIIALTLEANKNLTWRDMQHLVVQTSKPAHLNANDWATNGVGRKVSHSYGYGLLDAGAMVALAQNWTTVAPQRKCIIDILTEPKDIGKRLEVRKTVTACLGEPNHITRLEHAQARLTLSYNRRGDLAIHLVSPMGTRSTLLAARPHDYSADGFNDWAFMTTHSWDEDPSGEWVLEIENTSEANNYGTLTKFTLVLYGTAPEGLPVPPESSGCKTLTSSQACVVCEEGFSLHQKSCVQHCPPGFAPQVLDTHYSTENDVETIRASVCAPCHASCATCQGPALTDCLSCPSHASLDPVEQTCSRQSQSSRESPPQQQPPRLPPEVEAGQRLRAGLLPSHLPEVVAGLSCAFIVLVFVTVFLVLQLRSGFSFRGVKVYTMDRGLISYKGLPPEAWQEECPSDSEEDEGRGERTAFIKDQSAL

Row | Structure (SMILES) | Potency | activity change, negative = inhibition
27 | c1cc(N[C@@H]2CCNC2)nc(-c2cnc3ccc(-c4cn[nH]c4)cn23)c1 | 24.1 µM (active) | 
28 | COc1ccc(S(=O)(=O)Nc2cc(-c3c(O)ccc4ccccc34)c(O)c3ccccc23)cc1 |  | -2.62% (inactive)
29 | C[C@H]1COc2c(N3CCN(C)CC3)c(F)cc3c(=O)c(C(=O)O)cn1c23 | 24.1 µM (active) | 
